Results from PubChem BioAssay.

test: small-molecule binders of probe aInhba, primary screen, biochemical, small-molecule microarray, 635/667 nm fluorescence (AID 1148); conditions: higher = more signal;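 note: score merges 667nm spot fluorescence with signal-to-noise for antibody binding to printed compounds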

Compound	composite z-score
CCOC(=O)C[C@H]1[C@H](OC(=O)Cc2ccc3c(c2)OCO3)[C@@H](NC(=O)Cc2ccc(OC)cc2)c2cc(OCCCO)ccc2N1C(=O)Cc1ccc(OC)cc1	-0.154
COC(=O)[C@@]1(Cc2ccccc2)[C@H]2c3cc(C(=O)N4CCCC4)n(Cc4ccc(OC)c(OC)c4)c3C[C@H]2CN1C(=O)c1ccccc1	0.715
[N-]=[N+]=Nc1ccccc1C[C@]1(C(=O)N2CCOCC2)N=C(c2ccc(OCCCO)cc2)O[C@H]1c1ccccc1N=[N+]=[N-]	0.0757
CC(C)(C)N1CC=CC23O[C@@H]4/C=C\CCCOC(=O)C4[C@H]2C(=O)N(CCCO)[C@@H]3C1=O (stereo partly specified)	-0.0112
COc1ccc(CCNC(=O)[C@@H]2c3ccccc3C(=O)N(Cc3ccccc3OC)[C@H]2c2ccc(CO)cc2)cc1	0.0028
NC(=O)NCC#Cc1ccc2c(c1)[C@]1(C(=O)N2)[C@H](c2ccc(OCCO)cc2)N2[C@H](c3ccccc3)[C@H](c3ccccc3)OC(=O)[C@H]2[C@@H]1C(=O)O	-0.128
COc1ccc(C(=O)Nc2ccc3c(c2)[C@@]2(O[C@H](CCO)[C@@H]([Si](C)(C)c4ccc(OC)cc4)[C@@H]2C)C(=O)N3Cc2ccccc2)cc1	0.288
COC(=O)C1=CC(CCCO)=CC(c2cccs2)N(Cc2cc3c(cc2Br)OCO3)C=C1C(=O)OC (stereo unspecified)	0.0659
O=C1O[C@H](c2ccccc2)[C@H](c2ccccc2)N2[C@H]1[C@@H](C(=O)O)[C@]1(C(=O)Nc3ccc(C#CCCO)cc31)[C@H]2c1ccc(OCCO)cc1	0.0082
CCOC(=O)C[C@H]1[C@H](OC(=O)Cc2ccc3c(c2)OCO3)[C@@H](NC(=O)c2ccc3ccccc3n2)c2cc(OCCCO)ccc2N1C(=O)Cc1ccc(OC)cc1	-0.101
O=C(NC1CC1)[C@@H]1c2ccccc2C(=O)N(Cc2cc(C(F)(F)F)cc(C(F)(F)F)c2)[C@H]1c1ccc(CO)cc1	-0.248
C=C(/C(=C/C[C@@H](OC(C)=O)c1cccc(OCCO)c1)c1cnc2ccccc2c1)C(C)C	0.0013
O=C1C2C=CC(C(O)c3cccs3)N(Nc3ccc([N+](=O)[O-])cc3)C2C(=O)N1c1ccccc1 (stereo unspecified)	-0.0791
C[N+](C)(C)CCCC[C@@H]1NC(=O)[C@H]2C[C@@H](C(=O)NCCCCCNC(=O)CS)[C@@H](c3cccc(OCCO)c3)N2C1=O	-0.176
COCCOC(=O)N1C(=O)[C@@]2(c3cc(C#CCC(C(=O)OC)C(=O)OC)ccc31)[C@H](c1ccc(O)cc1)N1[C@H](c3ccccc3)[C@H](c3ccccc3)OC(=O)[C@H]1[C@@H]2C(=O)Nc1nc2ccccc2s1	0.221
COC(=O)[C@@]1(Cc2ccc(OC)cc2)[C@H]2c3cc(C(=O)N4CCCC4)n(Cc4c(CO)[nH]cc(C)c4=O)c3C[C@H]2CN1C(=O)c1ccccc1	0.0569
O=C1C[C@]2(c3ccc([N+](=O)[O-])cc3)C(=O)N(C3CC3)c3cc(CO)ccc3[C@H]2N1C1CCCCC1	-0.159
C=C(COC)/C(=C/C[C@@H](OC(C)=O)c1ccccc1OCCO)c1cnc2ccccc2c1	-0.0087
COCCOC(=O)N1C(=O)[C@@]2(c3cc(C#CC4(O)CCCCCC4)ccc31)[C@H](c1ccc(O)cc1)N1[C@H](c3ccccc3)[C@H](c3ccccc3)OC(=O)[C@H]1[C@@H]2C(=O)N1CCCCCCC1	-0.0631
C=CCOC(=O)[C@@H]1[C@H]2C(=O)O[C@H](c3ccccc3)[C@H](c3ccccc3)N2[C@H](c2ccc(OCCOC(=O)[C@H]3C[C@H]4C(=O)N[C@@H](CCCCN(C)C)C(=O)N4[C@H]3c3ccc(O)cc3)cc2)[C@@]12C(=O)Nc1ccc(I)cc12	0.0895
COC(=O)C[C@H]1O[C@@]2(C[C@@H]1[Si](C)(C)C)C(=O)N(C)c1ccccc12	-0.0468
C=CCC(OC(C)=O)[C@@H]1[C@@H](N(Cc2cc3ccccc3o2)C(=O)c2cccc3ccccc23)c2cc(OCCCO)ccc2N1C(=O)c1ccc2ccccc2n1 (stereo partly specified)	-0.0131
COC(=O)[C@@]1(Cc2ccc(OC)cc2)[C@H]2c3cc(C(=O)N4CCCC4)n(CCn4cc([N+](=O)[O-])nc4C)c3C[C@H]2CN1C(=O)c1ccccc1	1.84
CCCCCC1=C2CNC(CC(C)C)(C(=O)OC)C=C2C(C)C1=O (stereo unspecified)	0.0668
O=C1C=C(c2ccccc2)C(=O)C2=C1CC([C@H]1Oc3ccccc3S(=O)(=O)N3CCC[C@@H]13)=CC2	-0.235
COCCOC(=O)N1C(=O)[C@@]2(c3cc(C#CCC(C(=O)OC)C(=O)OC)ccc31)[C@H](C(=O)Nc1nc3ccccc3s1)[C@H]1C(=O)O[C@H](c3ccccc3)[C@H](c3ccccc3)N1[C@@H]2c1ccc(O)cc1	0.326
